Assay [1] has as its target Rap guanine nucleotide exchange factor 3 (Homo sapiens) (UniProt O95398). Briefly: Confirmatory qHTS for agonist of cAMP-regulated guanine nucleotide exchange factor 3 (EPAC1) (AID 1645881;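 note: EPAC1 catalysed release of BODIPY-GDP from Rap1B seen as fluorescence loss; 100% = effect of cAMP agonist control; nearly all actives have a fitted effect of over 75% in size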). (In general: qHTS replaces the single test concentration by a dilution series.)
Assay [2] has as its target Rap guanine nucleotide exchange factor 4 (Homo sapiens) (UniProt Q8WZA2). Briefly: Confirmatory qHTS for agonist of cAMP-regulated guanine nucleotide exchange factor 4 (EPAC2) (AID 1645884).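 Note: nucleotide exchange releases bodipy-GDP from Rap1 and this lowers its fluorescence; % is set by controls: 0 for no effect and ±100 for the full control effect; nearly all actives have a fitted effect of over 65% in size.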
Assay [3] has the same target. The experiment in a line: Confirmatory qHTS for antagonist of cAMP-regulated guanine nucleotide exchange factor 4 (EPAC2) (AID 1645885). For activity change, negative = inhibition: % is set by controls: 0 for no effect and ±100 for the full control effect. Note: nearly all actives have a fitted effect of over 25% in size. Note: potency is the fitted concentration of half-maximal effect.
For assay [4], the target named is Rap guanine nucleotide exchange factor 3 (Homo sapiens) (UniProt O95398). Briefly: Counterscreen qHTS for antagonist of cAMP-regulated guanine nucleotide exchange factor 3 (EPAC1) (AID 1645888). Note: % of control where 0% means no effect. A digest of the protocol: (§1)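 Measured: fluorescence of BODIPY-GDP bound to Rap1B, which falls as exchange proceeds. Conditions include 50 uM competing GDP, 5 and 30 min reads, and a later cAMP challenge for antagonist detection.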
Chain of Rap guanine nucleotide exchange factor 3 (Homo sapiens) (O95398 whole entry, looked up): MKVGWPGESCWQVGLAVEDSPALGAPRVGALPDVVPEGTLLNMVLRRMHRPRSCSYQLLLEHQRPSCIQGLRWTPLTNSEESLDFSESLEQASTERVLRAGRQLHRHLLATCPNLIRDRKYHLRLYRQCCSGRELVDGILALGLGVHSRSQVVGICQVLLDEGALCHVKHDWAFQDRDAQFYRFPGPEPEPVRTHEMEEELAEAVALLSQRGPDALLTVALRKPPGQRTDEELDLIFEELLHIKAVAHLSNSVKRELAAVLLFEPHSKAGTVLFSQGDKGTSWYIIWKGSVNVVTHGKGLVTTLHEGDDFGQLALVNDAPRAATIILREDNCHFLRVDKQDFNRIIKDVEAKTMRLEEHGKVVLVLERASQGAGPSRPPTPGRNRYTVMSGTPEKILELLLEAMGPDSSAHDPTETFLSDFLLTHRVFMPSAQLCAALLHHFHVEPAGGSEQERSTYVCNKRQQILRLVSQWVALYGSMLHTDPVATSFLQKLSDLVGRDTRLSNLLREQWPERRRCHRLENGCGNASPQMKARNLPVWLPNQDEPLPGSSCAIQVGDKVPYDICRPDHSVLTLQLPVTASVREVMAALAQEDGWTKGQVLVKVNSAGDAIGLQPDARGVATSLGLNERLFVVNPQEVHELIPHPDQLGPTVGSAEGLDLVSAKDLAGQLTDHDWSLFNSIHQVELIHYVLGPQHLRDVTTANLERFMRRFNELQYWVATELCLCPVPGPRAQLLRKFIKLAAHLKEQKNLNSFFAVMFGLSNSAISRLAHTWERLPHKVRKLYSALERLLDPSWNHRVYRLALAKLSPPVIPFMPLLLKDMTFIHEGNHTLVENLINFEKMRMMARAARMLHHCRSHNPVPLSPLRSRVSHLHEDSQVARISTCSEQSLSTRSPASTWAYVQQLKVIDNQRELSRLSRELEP
(The purpose of a counterscreen is to sort out artefacts and off-target activity.)

Assay [5] shares this target. Briefly: Counterscreen qHTS for agonist of cAMP-regulated guanine nucleotide exchange factor 3 (EPAC1) (AID 1645889). Note: % of control where 0% means no effect; nearly all actives have a fitted effect of over 40% in size. A digest of the protocol:
as §1

Structures are written as SMILES. Records with an inconclusive call do not appear. A number with no mark means an inactive call. Active and inactive are the calls of the source. Calls come from the whole dose curve; as a rule, active = well fitted curve in the direction sought with a large enough effect; inconclusive = small, poorly fitted or top-dose-only effect, or another doubt; inactive = no such curve, though single readings can be large; an effect the other way counts as inactive or inconclusive.

Chain of Rap guanine nucleotide exchange factor 4 (Homo sapiens) (Q8WZA2 whole entry, looked up): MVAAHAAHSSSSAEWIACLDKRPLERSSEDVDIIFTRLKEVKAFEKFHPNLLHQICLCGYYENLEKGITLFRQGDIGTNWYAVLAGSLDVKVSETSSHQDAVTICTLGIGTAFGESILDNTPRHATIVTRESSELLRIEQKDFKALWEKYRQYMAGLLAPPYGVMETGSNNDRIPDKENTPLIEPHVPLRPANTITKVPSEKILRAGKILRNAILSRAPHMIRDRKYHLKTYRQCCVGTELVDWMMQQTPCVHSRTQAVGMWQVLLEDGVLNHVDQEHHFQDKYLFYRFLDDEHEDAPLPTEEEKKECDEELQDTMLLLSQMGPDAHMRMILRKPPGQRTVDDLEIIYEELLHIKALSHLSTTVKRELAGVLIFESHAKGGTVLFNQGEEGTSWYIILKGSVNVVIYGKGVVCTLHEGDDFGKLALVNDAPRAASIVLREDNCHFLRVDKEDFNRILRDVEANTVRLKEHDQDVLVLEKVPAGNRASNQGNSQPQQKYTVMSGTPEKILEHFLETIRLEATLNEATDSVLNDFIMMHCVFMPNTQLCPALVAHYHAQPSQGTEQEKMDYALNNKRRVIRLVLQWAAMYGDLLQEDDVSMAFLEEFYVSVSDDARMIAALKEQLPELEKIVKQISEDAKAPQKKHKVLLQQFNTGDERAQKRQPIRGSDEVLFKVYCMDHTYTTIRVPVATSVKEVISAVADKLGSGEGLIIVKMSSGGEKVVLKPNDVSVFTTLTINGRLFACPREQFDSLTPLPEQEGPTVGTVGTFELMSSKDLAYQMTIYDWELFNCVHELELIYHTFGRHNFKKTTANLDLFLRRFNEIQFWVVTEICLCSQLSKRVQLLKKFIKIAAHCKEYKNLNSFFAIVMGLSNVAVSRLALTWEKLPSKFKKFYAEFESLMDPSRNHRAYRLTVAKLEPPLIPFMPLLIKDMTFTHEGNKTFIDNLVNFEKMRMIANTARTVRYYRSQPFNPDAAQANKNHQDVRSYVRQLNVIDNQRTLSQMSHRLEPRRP

As to `CCOC(=O)c1ccc(-n2c(N)c(C(=O)OC)c3nc4ccccc4nc32)cc1`, the Potency result in assay [1], in assay [2] and in assay [4] was “inactive” in each case. Also, the outcome in assay [3] was “inactive [at 12.7 µM]”.

Regarding `CCc1nc2c(OCc3ccc(C(=O)OC)cc3)cccn2c1N(C)C(=O)c1ccc(C)cc1`, the Potency entry in assay [1], in assay [2], in assay [3] and in assay [4] was “inactive” each time.

Take `O=c1cc(CSc2nc3ccccc3c(=O)[nH]2)c2ccc(O)cc2o1`: the Potency result in assay [1], in assay [2], in assay [3], in assay [4] and in assay [5] was “inactive” in each case.

Consider `CCOc1ccccc1Oc1ncnc2c1oc1ccccc12`, for which the Potency entry in assay [1], in assay [2] and in assay [4] was “inactive” throughout. Further, the outcome in assay [3] is “inactive [at 12.7 µM]”.

Regarding `COc1ccc(NC(=S)N(CCCN2CCOCC2)C(C)c2cc3cccc(OC)c3o2)cc1` (stereo unspecified), the Potency result in assay [1], in assay [2], in assay [3] and in assay [4] was “inactive” each time.

Take `CCc1nc2c(OCc3ccc(OC(F)F)cc3)cccn2c1N(C)C(=O)c1cccs1`: the Potency result in assay [1], in assay [2], in assay [3] and in assay [4] was “inactive” throughout.

Take `CCc1cccc(C)c1Nc1c(-c2ccsc2)nc2ncccn12`: the Potency result in assay [1], in assay [2], in assay [4] and in assay [5] was “inactive” each time. For the same compound, in assay [3], the outcome was “inactive [at 12.7 µM]”.

For the compound `COc1cccc(C(=O)Nc2ccc(NC(=O)c3ccco3)c(Cl)c2)c1`, the Potency entry in assay [1] and in assay [3] was “inactive” throughout. Moreover, in assay [2], the activation is 0% [at 17.1 µM, percent relative to cAMP agonist control]. Besides, the activity change, negative = inhibition in assay [4] is -46.5% [at 30.8 µM].

In the case of `CC(C)C1COC(c2cccn2Cc2ccccc2Cl)=N1` (stereo unspecified), the Potency result in assay [1] and in assay [3] was “inactive” throughout. The activation in assay [2] was 14.2% [at 17.1 µM, percent relative to cAMP agonist control]. Besides, in assay [4], the activity change, negative = inhibition is -4.02% [at 30.8 µM].

Take `CCCCn1c(COc2cccc(OC)c2)nc2ccccc21`: the Potency entry in assay [1], in assay [2] and in assay [4] was “inactive” in each case. Also, the outcome in assay [3] is “inactive [at 12.7 µM]”.

In the case of `COc1ccc2oc(=O)c(-c3nnc(NCc4ccco4)s3)cc2c1`, the Potency entry in assay [1] and in assay [3] was “inactive” throughout. Besides, the activation in assay [2] is 7.34% [at 17.1 µM, percent relative to cAMP agonist control]. Besides, the activity change, negative = inhibition in assay [4] is 15.5% [at 30.8 µM].

`N=C1/C(=C\c2ccc(-c3cccc(Cl)c3)o2)C(=O)N=C2SC=C(c3ccccc3)N12`: the Potency entry in assay [1], in assay [2], in assay [3] and in assay [4] was “inactive” in each case.

Consider `CCO[C@@H]1OC(C(=O)N2CCN(Cc3ccc4c(c3)OCO4)CC2)=C[C@H](C2CCCCC2)[C@H]1CCCO`, for which the Potency result in assay [1], in assay [2], in assay [3], in assay [4] and in assay [5] was “inactive” each time.

`O=C(N/N=C/c1ccc(O)c(O)c1)c1ccc(CSc2cccc3cccnc23)cc1`: the Potency result in assay [1] and in assay [3] was “inactive” throughout. In assay [2], the activation was 14.6% [at 17.1 µM, percent relative to cAMP agonist control]. The activity change, negative = inhibition in assay [4] was 41.8% [at 30.8 µM].

Consider `O=C(O)c1ccc(/C=C2\COc3ccccc3C2=O)cc1`, for which the Potency entry in assay [1], in assay [2] and in assay [4] was “inactive” in each case. Also, the Potency in assay [3] was 84.9 µM (active).

On to `O=C(CCC(=O)N1CCSc2ccccc21)NCc1cccc(Br)c1`, for which the Potency result in assay [1] and in assay [3] was “inactive” each time. Moreover, the activation in assay [2] is 9.98% [at 17.1 µM, percent relative to cAMP agonist control]; in assay [5] it was 10% [at 30.8 µM]. Further, the activity change, negative = inhibition in assay [4] is 0.997% [at 30.8 µM].

For the compound `COc1ccc(C2C=C(c3ccc(Br)cc3)Nc3nnnn32)c(OC)c1` (stereo unspecified), the Potency result in assay [1], in assay [2], in assay [3] and in assay [4] was “inactive” in each case.

Consider `CCOC(=O)c1ccc(NC(=S)NNC(=O)C2(C)CC2(Cl)Cl)cc1` (stereo unspecified), for which the Potency entry in assay [1], in assay [2], in assay [3] and in assay [4] was “inactive” throughout.

Take `CC(C)(C)C(=O)N1CCC2CC1c1cc(-c3ccc4c(c3)OCO4)ccc12` (stereo unspecified): the Potency entry in assay [1] and in assay [3] was “inactive” throughout. Moreover, the activation is 4.8% [at 17.1 µM, percent relative to cAMP agonist control] in assay [2] and 13.1% [at 30.8 µM] in assay [5]. Further, the activity change, negative = inhibition in assay [4] was -12.7% [at 30.8 µM].

As for `CCCCC(CC)C(=O)Nc1ccc(Nc2ccccc2)cc1` (stereo unspecified), the Potency result in assay [1], in assay [2], in assay [3], in assay [4] and in assay [5] was “inactive” in each case.

For `Cc1ccn2cc(-c3cccc(NC(=O)c4cccs4)c3)nc2c1`, the Potency result in assay [1], in assay [2], in assay [3], in assay [4] and in assay [5] was “inactive” throughout.

As for `COc1cccc2sc(N(CCCN(C)C)C(=O)C(c3ccccc3)c3ccccc3)nc12`, the Potency result in assay [1] and in assay [3] was “inactive” each time. The activation in assay [2] was 7.29% [at 17.1 µM, percent relative to cAMP agonist control]; in assay [5] it was 23.9% [at 30.8 µM]. For the same compound, the activity change, negative = inhibition in assay [4] was -0.182% [at 30.8 µM].

For `CC1CCCCN1S(=O)(=O)c1ccc(C(=O)Nc2nnc(-c3ccccc3Cl)o2)cc1` (stereo unspecified), the Potency entry in assay [1] and in assay [3] was “inactive” each time. Besides, the activation in assay [2] is 0% [at 17.1 µM, percent relative to cAMP agonist control]; in assay [5], 16.2% [at 30.8 µM]. In addition, in assay [4], the activity change, negative = inhibition was -13.1% [at 30.8 µM].
